Our source for the cytotoxicity values is PubChem BioAssay AID430 (Sanford-Burnham Center for Chemical Genomics, 2006).

Molecules are shown by their SMILES. The whole screen tested about 63,000 compounds, of which about 1,100 (1.7%) were called active. Cut-off read from the data, not from the text of the source: active = cytotoxicity above about 50%; inactive = the rest. This excerpt belongs to a sample that is enriched for actives. Measured potencies and affinities stand elsewhere.

This assay is described as follows: cytotoxicity in HPDE-C7 cells, cell-based, fluorescence, HTS (AID 430).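 Note: cells exposed to compound for 48 hours before viability readout; 0% = vehicle and 100% = reference cytotoxic drug.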 Conditions: HPDE-C7 pancreatic duct cells viability, at 10 µM, active compounds read high.
Regarding `Cc1ccc(SCCC(=O)NCC2CCCO2)cc1` (configuration not stated), the cytotoxicity is -5.9% (inactive). To `COC(=O)COc1ccc(S(=O)(=O)NCCC2=CCCCC2)cc1` belongs 18.8% (inactive); to `CCn1cnc2scc(-c3ccccc3)c2c1=O`, -9.7% (inactive). The value for `COc1ccc(OCC(=O)Nc2ccc3c(c2)nc(CCN2CCOCC2)n3C)cc1` was 10.7% (inactive).

On to `CCOC(=O)Nc1cc(=O)c2ccccc2o1`, for which the cytotoxicity is 53.2% (active). The value for `CCc1cccc(NC(=O)C2CCCN(S(=O)(=O)c3c(C)[nH]c(=O)[nH]c3=O)C2)c1` (configuration not stated) was -1.3% (inactive); that for `CSc1nc(N)nc(SCC(=O)OC(C)C)c1C#N` was -1.7% (inactive); that for `CC(=O)Oc1c(S(=O)(=O)c2ccc(C)cc2)c(C)nn1C(C)(C)C` was 12.6% (inactive). The value for `O=C(Nc1cccc2cccnc12)c1ccc(Br)o1` was 5.6% (inactive). The value for `COc1cccc(N2CCN(Cc3coc4c(Cl)cc(Cl)cc4c3=O)CC2)c1` was 61.8% (active); that for `CCCSc1nc2c(cnn2-c2ccccc2)c(=O)[nH]1` was -0.6% (inactive).

For the compound `Cc1cc(C)n(C(=O)CNC(=O)COc2ccccc2)n1`, the cytotoxicity was -2.7% (inactive). On to `CCCCCNC(=O)c1ccc2c(=O)n(CC3CCCO3)c(=O)[nH]c2c1` (configuration not stated), for which the cytotoxicity was -2.3% (inactive).

On to `COc1ccc(-c2cc(C(F)(F)F)nc(N3CCCCC3)n2)cc1OC`, for which the cytotoxicity is -20.9% (inactive). The value for `Cc1cc(=O)n2[nH]c(C)c(-c3ccccc3)c2n1` was -5% (inactive); that for `Oc1ccc2ccccc2c1/C=N/n1cnnc1` was 10.5% (inactive). To `COC(=O)c1ccc(NC(=O)CCN2CCN(c3ccccc3)CC2)cc1` belongs 37.6% (inactive); to `CNc1oc(Cc2cccc3ccccc23)nc1C#N`, 3.8% (inactive).

For the compound `CNc1sc(C(=O)c2cccs2)c(N)c1-c1nc2ccccc2s1`, the cytotoxicity is 33.3% (inactive). On to `CCN(Cc1ccccc1)Cc1cc(OC)cc(OC)c1`, for which the cytotoxicity is 8% (inactive). To `OC(COc1c(Cl)cc(Cl)cc1Cl)CN1CCCCC1` (configuration not stated) belongs 7.4% (inactive); to `CCCCNC(=O)c1ccccc1C(=O)NCCCC`, -5.7% (inactive); to `Nc1nnc(-c2ccco2)s1`, -4.3% (inactive).

For `CCOc1ccc2[nH]c3c(N4CCN(c5ccccn5)CC4)ncnc3c2c1`, the cytotoxicity is 62.5% (active). The value for `CN1CCN(c2nc(-c3ccccc3)c3cc(Cl)ccc3n2)CC1` was 4.2% (inactive); that for `CCCn1c(=O)c(C(=O)NCc2ccccn2)c(O)c2ccccc21` was -12.9% (inactive); that for `C=C(C)COc1ccc(-c2nc(N)ncc2-c2ccc(OC)cc2)c(O)c1` was 70.7% (active). The value for `CC1CCCCC1NC(=O)CSc1nnc(COc2ccccc2Cl)o1` (configuration not stated) was -6.2% (inactive); that for `Cc1cc(C)c2[nH]c(=O)c(C(c3nnnn3C3CCCC3)N3CCOCC3)cc2c1` (configuration not stated) was -7.3% (inactive); that for `[O-][N+]12CCN(CC1)c1ccccc12` was -14.6% (inactive).

In the case of `CC1(C)CC(=O)C(C(C2=C(O)CC(C)(C)CC2=O)c2cccc(O)c2)C(=O)C1` (configuration not stated), the cytotoxicity is 10.5% (inactive). As to `CC1(C)Cc2cccc(OCC(=O)N3CCN(S(=O)(=O)c4ccccc4)CC3)c2O1`, the cytotoxicity is -2.1% (inactive). As for `CS(=O)(=O)N1CCc2cc(-c3csc(NC(=O)Cc4cccs4)n3)ccc21`, the cytotoxicity was -7.8% (inactive). Regarding `O=C(c1cccc(COc2ccc(Cl)cc2Cl)c1)N1CCN(c2ccccn2)CC1`, the cytotoxicity was 77.5% (active). To `O=c1c2c3nc4ccccc4nc3n(/N=C/c3cccs3)c2ncn1-c1ccccc1` belongs -19.9% (inactive). The value for `CCCCOc1ccc(OCCCC)c2c1NC1(N2)C(=O)N(C(C)=O)c2ccccc21` was 69.8% (active); that for `CCOC(=O)C1=C(N)n2c(s/c(=C\c3cccnc3)c2=O)=C(C(=O)OC)C1c1cccnc1` (configuration not stated) was 10.6% (inactive); that for `CCCCOCCCNC(=O)c1c(-c2ccccc2)noc1C` was 6.3% (inactive). To `COc1ccc(C2=CC(c3ccc(F)cc3)n3nnnc3N2)cc1` (configuration not stated) belongs -4% (inactive); to `COc1ccccc1NC(=O)N(Cc1ccco1)Cc1cc2ccc(C)c(C)c2[nH]c1=O`, 72.8% (active); to `CC(=O)Nc1ccc(NC(=O)c2cccc(C(=O)OC(C)C)n2)cc1`, -2.2% (inactive).

For the compound `COc1ccc(N(CC(=O)Nc2cc(Cl)ccc2OC)S(=O)(=O)c2c(C)noc2C)cc1`, the cytotoxicity was 73.4% (active). To `COc1ccc(C(OC(=O)c2c(C)noc2C)C(=O)NC2CCCC2)cc1` (configuration not stated) belongs 1.7% (inactive); to `COC(=O)C1(C)Nc2ccccc2C(=O)N1c1ccccc1C` (configuration not stated), 2.8% (inactive); to `Cc1cc(NC(=O)COc2cccc3cccnc23)no1`, 7.3% (inactive). To `Cc1ccc(SC(C)C(=O)NCC(C)C)cc1` (configuration not stated) belongs -2.6% (inactive). The value for `COc1ccc(C(=O)CSc2nnc(-c3cc4ccccc4cc3O)n2Cc2ccco2)cc1` was 55.6% (active); that for `COc1ccc(CNC(=O)C2CCCN2S(=O)(=O)c2ccccc2)cc1` (configuration not stated) was -10.6% (inactive). With `Cc1ccc(S(=O)(=O)Nc2nc3ccccc3nc2NCc2ccco2)cc1C`, the cytotoxicity was -2.8% (inactive). Regarding `O=C(c1cccs1)N(Cc1cccc(Cl)c1)C1CCS(=O)(=O)C1` (configuration not stated), the cytotoxicity was -4.1% (inactive). The value for `Cc1c(Cl)cccc1Nc1ccccc1C(=O)O` was -3.4% (inactive). To `CN1CCN(C2=C(Cl)C(=O)N(C3CCCCC3)C2=O)CC1` belongs -8% (inactive); to `CCN1CCc2c(C#N)c(N3CCCCC3)nc(NCc3ccccc3)c2C1`, 30.7% (inactive); to `O=C(Nc1c2c(nn1-c1ccc(F)cc1)CSC2)c1ccc(S(=O)(=O)N2CCOCC2)cc1`, -9.4% (inactive). To `Cc1oc(C)c2c(=O)ccc3c(c12)OC(N)=C(C#N)C3c1ccccc1` (configuration not stated) belongs -51.8% (inactive); to `COc1ccc(Cn2c(C)nc3oc4cc(OC)ccc4c(=O)c3c2=O)cc1`, -21% (inactive).

Consider `Cc1ccc(S(=O)(=O)N(CC(=O)O)Cc2ccccc2)cc1`, for which the cytotoxicity was -7.6% (inactive). In the case of `CCOC(=O)c1ccc(-n2[nH]c(-c3ccccc3)cc2=O)cc1`, the cytotoxicity is 66.3% (active).

For the compound `O=C(Nc1ccccc1)N(CCN1CCOCC1)Cc1ccccc1F`, the cytotoxicity was -7.5% (inactive). To `Cc1cc(C(=O)NCC2CCCO2)n(-c2ccccc2)n1` (configuration not stated) belongs 0.2% (inactive); to `COc1ccccc1OCCCCNCCO`, -0.7% (inactive); to `Cc1ccc(NC(=O)NC2(C(=O)NCc3ccco3)CCCCC2)cc1`, -5.6% (inactive).

As to `O=C(c1ccco1)N1CCN(C(c2ccccc2)c2nnnn2Cc2cccs2)CC1` (configuration not stated), the cytotoxicity was 7.3% (inactive).

Consider `Cc1cc2c(c(N3CCOCC3)n1)C(=O)OC2`, for which the cytotoxicity is -1.9% (inactive). The value for `COc1cc2[nH]c(=O)n(CCC(=O)N3CCN(c4cc(Cl)ccc4C)CC3)c(=O)c2cc1OC` was 63.8% (active); that for `Cc1ccc(NC(=O)Nc2ccc3c(c2)N(C)C(=O)CS3)nc1` was -4.8% (inactive). To `CC(C)NC(=O)c1cnc(N2CCN(c3ccccn3)CC2)c2ccccc12` belongs -9.4% (inactive); to `CS(=O)(=O)c1ccc2nc(NC(=O)c3cccs3)sc2c1`, -8.3% (inactive). The value for `O=C(Nc1cccc(C(F)(F)F)c1)c1cccnc1N1CCN(CCO)CC1` was -10.8% (inactive).

Take `Cc1ccc2cccc(OC(=O)c3ccc4c(c3)OCCO4)c2n1`: the cytotoxicity is 53% (active).

On to `OCCSc1nc(-c2cccnc2)nc2ccccc12`, for which the cytotoxicity is 5.1% (inactive). To `Cc1nnc(C)n1/N=C/c1cc(Br)ccc1O` belongs -12.5% (inactive). To `COCCn1c(SCC(=O)Nc2nnc(C)s2)nnc1-c1cc2ccccc2cc1O` belongs 7.4% (inactive). To `O=C(Cn1cnc2ccccc2c1=O)NCc1ccco1` belongs -1% (inactive). As for `CC1(C)CC(=O)C2=C(C1)NC(Nc1nc3ccccc3o1)=NC21CCCC1`, the cytotoxicity is -16.5% (inactive). The value for `O=C1C=C(O)CC(c2ccc(Cl)cc2)C1` (configuration not stated) was 31.1% (inactive); that for `CCOC(=O)Cc1csc(NC(=O)CSc2ncnc3c2cnn3-c2ccccc2Cl)n1` was 57.4% (active). To `COc1ccc(-c2cc(-c3cc(F)ccc3O)[nH]n2)cc1OC` belongs 8.9% (inactive). To `O=C(O)CCCC(=O)Nc1nc(-c2ccccc2)cs1` belongs 6.9% (inactive); to `CC(C)(C)NC(=O)CSc1nnc(C2CC2)n1Cc1ccccc1`, -7.8% (inactive). As to `O=C(CCc1ccccc1)Nc1nnc(-c2cccs2)o1`, the cytotoxicity is -3% (inactive).

`CC(=O)[C@@H]1[C@@H]2C(=O)N(Cc3ccccc3)C(=O)[C@@H]2C2c3ccccc3C=CN21` (some centres not stated): the cytotoxicity is 3.9% (inactive). To `Cc1ccccc1-c1noc(-c2ccc(O)cc2)n1` belongs 52.8% (active). As for `CCOC(=O)COC(=O)c1ccc(O)cc1`, the cytotoxicity was -3.6% (inactive). Regarding `CCOc1nc2ccccc2nc1NS(=O)(=O)c1ccccc1`, the cytotoxicity was 0.8% (inactive). As to `Cc1ccc(/C(O)=C2/C(=O)C(=O)N(Cc3cccnc3)C2c2ccccn2)cc1` (configuration not stated), the cytotoxicity was 10.4% (inactive). Take `COc1ccc(C)cc1S(=O)(=O)N(CC(=O)O)c1ccccc1`: the cytotoxicity was -0.9% (inactive).

As for `COC(=O)c1ccc(OCC(=O)Nc2nn(-c3ccccc3)nc2C(N)=O)cc1`, the cytotoxicity is 51.8% (active). With `O=C(O)C1C2C=CC(C2)C1C(=O)Nc1ccc(C(=O)N2CCCCC2)c(Cl)c1` (configuration not stated), the cytotoxicity was -20.1% (inactive). Consider `COc1ccc(OC)c(-c2cc(C(=O)NCCCn3ccnc3)no2)c1`, for which the cytotoxicity was 32.2% (inactive). The value for `N#Cc1ccsc1NC(=O)CSc1ncn[nH]1` was -0.1% (inactive). To `CC(=O)Nc1ccc(S(=O)(=O)N2CCN(c3cccc(C)c3C)CC2)cc1` belongs 54.3% (active); to `COc1ccc(-c2[nH]c(-c3ccc(F)cc3)nc2SCC(=O)NCc2ccco2)cc1OC`, 0.1% (inactive); to `CCN1C(=O)c2cccc3c(NC(=O)c4cccc(N5C(=O)CCC5=O)c4)ccc1c23`, -19.8% (inactive).

As to `Cc1ccc(NC(=O)CSc2nnc(CNC(=O)c3c(F)cccc3Cl)o2)cc1`, the cytotoxicity is -9.7% (inactive). The value for `CC(C)C(c1nnnn1CC1CCCO1)N1CCN(Cc2ccc3c(c2)OCO3)CC1` (configuration not stated) was -3.2% (inactive); that for `CCOc1ccccc1-n1nnnc1SCC(=O)Nc1cc2oc3ccccc3c2cc1OC` was 43.6% (inactive).

As to `COc1ccc(NS(=O)(=O)c2cc(C)ccc2OC)cc1OC`, the cytotoxicity was 10.3% (inactive). To `CCOC(=O)C1=C(C)NC(=O)NC1/C(C)=C/c1ccccc1` (configuration not stated) belongs -16% (inactive); to `Cc1cc2n(n1)C(c1sccc1C)Nc1c(C)cccc1-2` (configuration not stated), -3.2% (inactive); to `CCc1nccn1S(=O)(=O)c1ccc(C)c(C)c1`, 2.1% (inactive). To `COc1ccc(CCNC(=O)CN2C(=O)c3ccccc3S2(=O)=O)cc1OC` belongs 0.7% (inactive).
